The text below walks through data of PubChem BioAssay AID1508600 (Functional Genomics Laboratory (NCATS/FGL), 2020).

The whole screen tested about 53,000 sequences, of which about 3,700 (7%) were called active. This is one part of a sample in which actives are shown more often than they occur. A number with no mark means an inactive call.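 Rule for the calls: active = gene knockdowns whose robust z-score for IL-1 alpha signal is at least 2 or at most -2, so actives lie on both sides; inactive = the rest.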

This assay can be described thus: Components of the Cytosolic LPS Sensing Pathway: Gene Identification via Genome-wide siRNA Screen.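 Note: robust z of the log signal after scaling to non-targeting control siRNA wells of the plate.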 The following applies: RAW264.7 macrophages, IL-1a HTRF, actives lie on both sides, screened at 100 nM (by protocol), cells primed 5 h with Pam3CSK4 first. In a few lines:
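Mouse macrophage line RAW264.7 is transfected with siRNA (100 nM final), grown 48h, primed with TLR ligand Pam3CSK4 5 h and given intracellular LipidA 24 h. IL-1a in supernatant is read by HTRF and viability by luminescence.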
Take GGAAGAUGGCAAUAAUAACTT against Borcs7: the z-score was -2.26 (active).

Take GCCCAUUUUAGUAAACGAATT against Dspp: the z-score was 1.87.

With “GCAUCCUUCACUCAAAUAUTT against Aspa”, the z-score was 3.17 (active).

As for GGUUGUCAUAAUCUUGUUATT against Irgq, the z-score was -0.59.

On to GCAAAUCCCAGCUCAAUGUTT against Zfp810, for which the z-score is -1.65.

As for GGUUAAGUGUGUUAAGUUCTT against Cipc, the z-score was 1.48.

GGAGGAAUACGUAUACUUCTT against Dipk1c: the z-score is 2.16 (active).

Regarding CGAGAUGUUUAUUCAACAUTT against Tcf23, the z-score was -0.431.

Consider CGGAAUCAUACAUUGGUUCTT against Zfp217, for which the z-score is 1.22.

With GGAGUUCGACAUUAGCGGATT against Ehf, the z-score was 0.0965.

Take CCAAUCCUGAAUAAUGAGATT against Spag17: the z-score was 0.0419.

As to GGAACAGAUCUCUGAUAUATT against Sub1, the z-score was 0.564.

As for GGGAAUAUUCAGUUGACAATT against Iigp1, the z-score is -1.14.

In the case of CGAGUGUUGAAUAUUGUGATT against Gpr65, the z-score was 0.158.

In the case of GGAACAGAAAACCAUAUAATT against Snx29, the z-score was -2.54 (active).

Consider GGUGUACCUCUGAAAAAAATT against Zbp1, for which the z-score is -1.5.

GGAUAUUGUCUUUGUAGAATT against Kap: the z-score was -0.565.

As for GGAACGAGAAUCGGAGAUGTT against Mapk8ip3, the z-score is 2.92 (active).

Consider GGCCAUUUCUUUCAUAGAUTT against Dusp6, for which the z-score is 0.509.

Consider GGUAUUAAGUUCCUGUAAUTT against Ahcyl2, for which the z-score is -1.62.

GCUGGUCUAUGUGGAAAGGTT against Brap: the z-score is 2.32 (active).

As to ACAGGAGUCCAUAGCCGUCTT against Aspscr1, the z-score is -1.47.

Take GGCAUAUACACAAUUGAUATT against Arsk: the z-score was -1.27.

In the case of GGGAAGUCAUUCACAUAUUTT against Rab39b, the z-score is -1.58.

In the case of GCAAAUUAGGCUCUUAUCCTT against 4930402H24Rik, the z-score is -0.333.

For the sequence GGUGAUUUAGUUGUGUAAATT against Calcr, the z-score was 0.294.

On to UCCAAGCUGUUGUUUAUACTT against Acsl1, for which the z-score was -0.0655.

GGACAGCUACCUCAUCCAUTT against Lpcat3: the z-score is 2.08 (active).

In the case of CGAUCGAAAUCAAGUCGAUTT against Septin9, the z-score is 0.415.

On to GGCGAAGUGGUUAAAAGUGTT against Ifnar1, for which the z-score was -0.141.

Take GGAACAACUGAAAAUGAAGTT against Ppp1r21: the z-score was -1.21.

GGUCUUUCAAGUUGCAUACTT against Lama1: the z-score was 0.491.

With GGUAUUCUUUGAAGAAAACTT against Tbc1d14, the z-score is 1.17.

Consider GGCAAUAUUUCAGAACCUGTT against Tfb2m, for which the z-score is 0.44.

Consider “GGAUUAUCAUGGUUUGAUCTT against Elp4”, for which the z-score is 0.938.

In the case of GCUGAUCAGAGACCAUUACTT against Cmss1, the z-score was -2.26 (active).

For the sequence GGACAAAUGGUAUUGUAGUTT against Coa5, the z-score was -1.72.

On to GGAAUUCCUUCACAUCUGGTT against Tc2n, for which the z-score is 0.4.

As to GUUUCCAUAUCCUUUAAGUTT against Lilr4b, the z-score is 1.23.

Consider CCAACUAAGUGAAAUUCCATT against Aspn, for which the z-score is -1.26.

For GCAACCAUUUAAGAAGACCTT against Tnfrsf9, the z-score is -0.301.

Turning to GCCUUGUUGUGUUGGCUUATT against Olfr1111, the z-score is 0.549.

Turning to GCGAACGAGACACUUCAAUTT against Pla2g4a, the z-score is 1.51.

Turning to GGGAGAAGUAAGUGUUAUCTT against Npy2r, the z-score was 3.86 (active).

For CCUAGACAUCAGUAAUGCGTT against Zbtb17, the z-score was -0.43.

As to GGACACUAUCCGUGCAUCUTT against Tsg101, the z-score is -1.13.

On to CGUAGAGCUCAGAGAAUUCTT against Dhx58, for which the z-score is 0.614.

On to GCCUCAUCGUAUAUAAAAUTT against Atp5mpl, for which the z-score was -1.64.

For the sequence GGUUGAUGAGUUUAGGUUUTT against Cpsf2, the z-score was 0.264.

Regarding GGAGGAACCUCAGAAACAGTT against Knstrn, the z-score is -2.19 (active).

For GGCCAGAAGAACUAACAGUTT against Cept1, the z-score is -0.11.

In the case of GGCUACUGUAGGAAGAAAUTT against Defb20, the z-score is 1.7.

In the case of GGAGUACGAGCAAAUGGUGTT against Nfkbia, the z-score was 0.5.

GGGACUUAAGGUUAGACACTT against E330018D03Rik: the z-score is 0.163.

On to GCAAAUGAAUCAUGGGUGGTT against Rnf141, for which the z-score is 0.116.

Turning to GGCUUUUUGUUAAGGCAGCTT against Ap1ar, the z-score was 1.59.

Turning to GGUUCCAUAGCAGACAAAATT against Mrpl24, the z-score is 0.513.

In the case of GCUGCUAGCAAAAAGAACUTT against Yaf2, the z-score was 2.24 (active).

Consider CGUGGUUUGUCAAUGAAGGTT against Eprs, for which the z-score was 0.358.

Turning to GGAGCUCUAAAAUUGACUUTT against Zfp92, the z-score is 1.17.

Consider GAUACUUGGCUCCUAGAAGTT against Olfr803, for which the z-score is -1.22.

As to GGAGAAGAUUUUCUGUAUCTT against Atp13a5, the z-score is 0.545.

Regarding GGCCCAGUGACUAUGGAAUTT against Mpnd, the z-score was -2.68 (active).

Take GCAUGGUAUUAGAUGAUGATT against Nexn: the z-score is -1.69.

Regarding GGUCCAGUUGGAGAUGACATT against Ube2d3, the z-score was -1.04.

In the case of GGAGUUUGACUCAAUAUCATT against Napb, the z-score was 1.24.

For the sequence GCGACAAAUCAAAAAGGCCTT against Dnajb9, the z-score is -0.0942.

With GGUACAGUGCAUCGACAUGTT against Eng, the z-score is 0.879.

As for CCAAACAAUGUUGUUUAGGTT against Rilpl1, the z-score was -0.965.

As to GCCAUGGGUCUCAGAAAGATT against Zxda, the z-score was -0.247.

CGACCACAUUAUUGGGUUUTT against Senp8: the z-score is 2.62 (active).

In the case of GGUUUGAUGACAAAUACACTT against Spcs2, the z-score was 1.6.

In the case of GCCAAAUGAACUAGCAAUATT against Golm1, the z-score is 0.0585.

As for GUGGCUGACAAGUUUAUCATT against Cyp2c66, the z-score is -0.132.

In the case of GUACAAGCCACUGGAUCUGTT against Smad6, the z-score is 5.56 (active).

As to GGAAGUAGGCAGCAUCAUCTT against Pcbp1, the z-score was 1.13.

In the case of GGUGGAGUUAACGAGAAACTT against Ccn1, the z-score is 0.69.

For the sequence GCCGGAUAACAUCAGACACTT against Rmnd1, the z-score is -0.146.

In the case of GGUGGAGAUUAUUCAUGUUTT against Dpp8, the z-score was 2.31 (active).

With GCUUGUGAGUGGAACUUUCTT against Mcm6, the z-score was 0.62.

On to GGAAAAAACGCACCAGCAUTT against Pou2f1, for which the z-score was 0.0271.

Regarding GUACACUCAAUCACUCUUGTT against Rexo5, the z-score is 0.966.

Take CCCAUUACGCAAAUUGUUCTT against Rin3: the z-score is -2.31 (active).

Turning to CGAUUGCUAAGGUGUUUGATT against Sfmbt1, the z-score is -0.45.

For GGGAAACACCUGGGUGCUUTT against Ctrl, the z-score is -1.07.

Regarding GGAACAAGGAAGUUAAGGATT against Olfr1044, the z-score is 0.251.

For the sequence GGAUGCAGAAGCAACUUAATT against AA986860, the z-score was 1.91.

Turning to GCUUCUGUUCGUUACGUCCTT against Ndufc2, the z-score is 2.55 (active).

On to GGAAGUUAUUGCCAGCGAGTT against Fbxo5, for which the z-score is -0.418.

Take GCCAUAGCUAUUGUCAUUCTT against Mmp16: the z-score is 0.441.

On to “GGCUCCAUCAAGAAAAGUUTT against Usp21”, for which the z-score is 0.681.

Turning to GCAACUGUUCUACGUCUGATT against Tmprss2, the z-score was 1.63.

For GGAGGAACAUAUCAAGGAATT against Tmem143, the z-score was 2.27 (active).

For the sequence GGACCUGAUCUUCAGGUUUTT against Gpc5, the z-score is 1.73.

Consider CGACCAGAGUGGAUACCUGTT against Ocm, for which the z-score was 1.98.

Consider CGAACAUGUACAACAAAGATT against Cacna2d3, for which the z-score is -0.181.

Regarding “GGAUACAGCAGUACAAAUGTT against Ces2c”, the z-score was -0.135.

Consider GGAGAAGGUCGAAAAGCCUTT against Rybp, for which the z-score was -2.01 (active).

Turning to GUGUGGACAACUCCUGAGUTT against 9630041A04Rik, the z-score is -1.14.

As for GGUCUUCAAGAACUGUAGCTT against Bcl11b, the z-score was 1.09.

For the sequence GGCAGAGAGUCUACAUAUGTT against Bcar3, the z-score is -0.272.

Take GCUCAGUACCGCACAACCATT against Dus3l: the z-score is -0.827.

Consider GGAAGUCCAUCUCUUUUGCTT against Olfr56, for which the z-score was 0.213.

As to GGCCAAGGAAAUAUCAAUGTT against Alg14, the z-score was 2.69 (active).

With GUUGAGUGGCUGUGAUAUATT against Nms, the z-score is -0.00159.

For GGUUAAGUCCCUAGGACAUTT against Blzf1, the z-score was 0.998.

Regarding GGAAGAAGGUACAUUUCAGTT against Ankrd42, the z-score was 0.362.
